SMILES strings stand for the structures.

The target in the first assay is Angiopoietin-1 receptor (Homo sapiens) (UniProt Q02763). To be noted: at 0.1 µM.
Angiopoietin-1 receptor (Homo sapiens), sequence (Q02763 whole entry): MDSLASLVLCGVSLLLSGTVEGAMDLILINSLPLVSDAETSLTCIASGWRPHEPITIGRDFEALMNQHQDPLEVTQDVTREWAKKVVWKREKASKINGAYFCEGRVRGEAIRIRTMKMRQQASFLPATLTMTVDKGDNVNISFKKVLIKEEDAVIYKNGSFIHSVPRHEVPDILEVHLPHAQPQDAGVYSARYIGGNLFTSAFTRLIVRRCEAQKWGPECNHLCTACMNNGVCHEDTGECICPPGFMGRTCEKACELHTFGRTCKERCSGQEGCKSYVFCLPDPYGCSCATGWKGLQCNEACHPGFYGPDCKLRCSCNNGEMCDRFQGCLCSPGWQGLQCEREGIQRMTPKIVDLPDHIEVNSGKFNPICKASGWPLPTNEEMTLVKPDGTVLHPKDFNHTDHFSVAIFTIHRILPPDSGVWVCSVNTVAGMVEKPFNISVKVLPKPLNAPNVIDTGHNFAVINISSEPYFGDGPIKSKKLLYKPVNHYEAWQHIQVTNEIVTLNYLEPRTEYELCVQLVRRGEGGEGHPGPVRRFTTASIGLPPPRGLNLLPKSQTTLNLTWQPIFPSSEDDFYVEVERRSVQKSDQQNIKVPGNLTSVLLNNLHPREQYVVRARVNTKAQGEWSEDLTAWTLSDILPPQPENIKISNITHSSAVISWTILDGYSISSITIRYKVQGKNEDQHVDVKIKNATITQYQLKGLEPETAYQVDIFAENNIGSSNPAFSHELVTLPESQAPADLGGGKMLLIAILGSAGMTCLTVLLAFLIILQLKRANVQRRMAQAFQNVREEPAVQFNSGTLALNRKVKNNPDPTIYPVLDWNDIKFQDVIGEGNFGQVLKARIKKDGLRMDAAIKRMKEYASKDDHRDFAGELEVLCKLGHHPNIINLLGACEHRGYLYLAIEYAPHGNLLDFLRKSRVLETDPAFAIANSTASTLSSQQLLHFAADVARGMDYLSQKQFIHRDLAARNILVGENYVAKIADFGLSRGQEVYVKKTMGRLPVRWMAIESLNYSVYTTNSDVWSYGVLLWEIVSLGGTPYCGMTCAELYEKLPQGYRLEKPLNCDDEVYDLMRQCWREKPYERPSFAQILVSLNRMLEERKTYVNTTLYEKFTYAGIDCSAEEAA
Regarding `CS(=O)(=O)Nc1cccc(-c2ccc3c(NC(=O)C4CC4)n[nH]c3c2)c1`, the inhibition (usually the drop in the measured response relative to a control, in per cent) came out at 1.52%.
Regarding `Cc1ccc2c(c1)/C(=N/Nc1ccc(S(N)(=O)=O)cc1)C(=O)N2`, the inhibition was -0.15%.
Same read-out and setting: to `O=C1Nc2ccccc2/C1=C/Nc1ccc2[nH]c(=O)[nH]c2c1` belongs 5.76%.
In the case of `C[C@@H](Oc1cc(-n2cnc3ccc(OC[C@@H](O)CO)cc32)sc1C(N)=O)c1ccccc1Cl`, the inhibition was determined as 2.55%.
Same read-out and setting: as for `Cc1cc(-c2ccccn2)cc(C)c1/C=C/c1cncc(-c2nn[nH]n2)c1`, the figure is 2.01%; as for `NS(=O)(=O)c1ccc(Nc2cc(-c3cccc(O)c3)n[nH]2)cc1`, 4.05%; as for `Cc1ccc(C(=O)NC2CC2)cc1-c1ccc2[nH]ncc2c1`, 0.34%.
As to `COC(=O)Nc1nc2cc(Oc3ccc(NC(=O)Nc4cccc(Br)c4)cc3)ccc2[nH]1`, the inhibition is 31.3%.
On the same count and under the same terms, to `COc1ccc(-c2nn3ncccc3c2-c2ccnc(Nc3cccc(C(F)(F)F)c3)n2)cc1` belongs 2.11%; to `[O-][S+]1CCN(Cc2ccc(-c3ccc4ncnc(Nc5ccc(OCc6ccccc6)c(Cl)c5)c4c3)o2)CC1`, 0.37%.
Same read-out and setting: to `CS(=O)(=O)CCNCc1nc(-c2ccc3ncnc(Nc4ccc(OCc5cccc(C(F)(F)F)c5)cc4)c3c2)cs1` belongs 5.84%; to `CN(C)c1cc2c(Nc3ccc4c(cnn4Cc4ccccc4)c3)ncnc2cn1`, 2.74%.
With `Oc1cccc(-c2nc(-c3ccccc3)[nH]c2-c2ccncc2)c1`, the inhibition was determined as 3.23%.
The same measure, in the same setting: to `Cc1ccc(O)cc1Nc1ccnc2ccc(S(C)(=O)=O)cc12` belongs 27.1%; to `CCS(=O)(=O)c1ccc(OC)c(Nc2nccc(N(C)c3ccc4c(C)n[nH]c4c3)n2)c1`, 6.69%.
Take `NS(=O)(=O)c1cccc(-c2cc3ccncc3cc2OCc2ccccc2)c1`: the inhibition was 4.31%.
As to `COc1cc2ncnc(Nc3ccc4c(cnn4Cc4ccccc4)c3)c2cc1OC`, the inhibition came out at 4.78%.
With `COc1cc(Nc2nccc(-c3cnn4ncccc34)n2)cc(OC)c1`, the inhibition amounted to 7.05%.
As to `ON=C1CCc2cc(-c3nc(C4CCNCC4)[nH]c3-c3ccncc3)ccc21`, the inhibition was found to be 1.37%.
For the compound `COc1cc2ncnc(Nc3ccc(C)c(O)c3)c2cc1OC`, the inhibition stood at 3.58%.
With `O=S(=O)(CCOCc1ccc(-c2ccc3ncnc(Nc4ccc(OCc5cccc(F)c5)c(Cl)c4)c3c2)o1)c1ccccc1`, the inhibition was 3.25%.
On the same count and under the same terms, to `FC(F)(F)c1ccc(-c2nn3ncccc3c2-c2ccnc(Nc3ccc4c(c3)OCCO4)n2)cc1` belongs 9.11%.
Consider `O=C(Nc1ccc(Oc2ccc3[nH]c(NC(=O)c4ccco4)nc3c2)cc1)Nc1cc(C(F)(F)F)ccc1F`, for which the inhibition was 49.4%.
Same read-out and setting: as for `NC(=O)c1sc(-n2cnc3ccccc32)cc1OCc1ccccc1Br`, the figure is 2%; as for `CCCN1CCCC(c2ccc(Nc3nc(Nc4cc(F)ccc4C(N)=O)c4cc[nH]c4n3)c(OC)c2)C1` (stereo unspecified), 4%; as for `COc1ccc2ncnc(Nc3ccc(OCc4ccccc4)cc3)c2c1`, 2.79%.
The same measure, in the same setting: as for `CCn1c(-c2nonc2N)nc2c(C#CC(C)(C)O)nc(OCCNC)cc21`, the figure is 2.67%; as for `NS(=O)(=O)c1ccc(-c2cc3ccncc3cc2OCc2ccccc2)cc1`, 1.38%; as for `COC(=O)c1ccc2c(c1)C(=Cc1cc(Br)c(O)c(Br)c1)C(=O)N2`, 3.09%.
Still for that read-out and setting: as for `Nc1nccc(C#Cc2cncnc2Nc2ccc(OCc3cccc(F)c3)c(Cl)c2)n1`, the figure is 4.38%.
Regarding `Cc1ccc2c(-c3ccnc(Nc4ccc5c(c4)OCCO5)n3)c(-c3ccc(C(F)(F)F)cc3)nn2n1`, the inhibition is -0.68%.
In the case of `Nc1nccc(-c2c(-c3ccc(F)cc3)ncn2CCCN2CCOCC2)n1`, the inhibition is 8.3%.
As to `COc1cc(/C=N/Nc2ncnc3c2cnn3C(C)C)ccc1O`, the inhibition came out at 0.88%.

The target is the same in the next assay. The settings on record: at 1 µM.
For the compound `CS(=O)(=O)Nc1cccc(-c2ccc3c(NC(=O)C4CC4)n[nH]c3c2)c1`, the inhibition was determined as 7.04%.
On the same count and under the same terms, to `Cc1ccc2c(c1)/C(=N/Nc1ccc(S(N)(=O)=O)cc1)C(=O)N2` belongs 2.63%; to `O=C1Nc2ccccc2/C1=C/Nc1ccc2[nH]c(=O)[nH]c2c1`, 9.19%; to `C[C@@H](Oc1cc(-n2cnc3ccc(OC[C@@H](O)CO)cc32)sc1C(N)=O)c1ccccc1Cl`, 14.6%.
As to `Cc1cc(-c2ccccn2)cc(C)c1/C=C/c1cncc(-c2nn[nH]n2)c1`, the inhibition was 8.32%.
The same measure, in the same setting: as for `NS(=O)(=O)c1ccc(Nc2cc(-c3cccc(O)c3)n[nH]2)cc1`, the figure is 3.13%; as for `Cc1ccc(C(=O)NC2CC2)cc1-c1ccc2[nH]ncc2c1`, 3.3%.
As to `COC(=O)Nc1nc2cc(Oc3ccc(NC(=O)Nc4cccc(Br)c4)cc3)ccc2[nH]1`, the inhibition was 54%.
Still for that read-out and setting: as for `COc1ccc(-c2nn3ncccc3c2-c2ccnc(Nc3cccc(C(F)(F)F)c3)n2)cc1`, the figure is 9.2%; as for `[O-][S+]1CCN(Cc2ccc(-c3ccc4ncnc(Nc5ccc(OCc6ccccc6)c(Cl)c5)c4c3)o2)CC1`, 1.08%.
Still for that read-out and setting: to `CS(=O)(=O)CCNCc1nc(-c2ccc3ncnc(Nc4ccc(OCc5cccc(C(F)(F)F)c5)cc4)c3c2)cs1` belongs 6.51%; to `CN(C)c1cc2c(Nc3ccc4c(cnn4Cc4ccccc4)c3)ncnc2cn1`, 5.29%.
The same measure, in the same setting: as for `Oc1cccc(-c2nc(-c3ccccc3)[nH]c2-c2ccncc2)c1`, the figure is 15.7%; as for `Cc1ccc(O)cc1Nc1ccnc2ccc(S(C)(=O)=O)cc12`, 70.5%.
Regarding `CCS(=O)(=O)c1ccc(OC)c(Nc2nccc(N(C)c3ccc4c(C)n[nH]c4c3)n2)c1`, the inhibition was found to be 46.3%.
As to `NS(=O)(=O)c1cccc(-c2cc3ccncc3cc2OCc2ccccc2)c1`, the inhibition was 7.65%.
Still for that read-out and setting: as for `COc1cc2ncnc(Nc3ccc4c(cnn4Cc4ccccc4)c3)c2cc1OC`, the figure is 10.2%.
Same read-out and setting: as for `COc1cc(Nc2nccc(-c3cnn4ncccc34)n2)cc(OC)c1`, the figure is 39.6%.
For the compound `ON=C1CCc2cc(-c3nc(C4CCNCC4)[nH]c3-c3ccncc3)ccc21`, the inhibition is 1.77%.
For the compound `COc1cc2ncnc(Nc3ccc(C)c(O)c3)c2cc1OC`, the inhibition was 17.7%.
Regarding `O=S(=O)(CCOCc1ccc(-c2ccc3ncnc(Nc4ccc(OCc5cccc(F)c5)c(Cl)c4)c3c2)o1)c1ccccc1`, the inhibition was determined as 2.48%.
Same read-out and setting: as for `FC(F)(F)c1ccc(-c2nn3ncccc3c2-c2ccnc(Nc3ccc4c(c3)OCCO4)n2)cc1`, the figure is 33.8%; as for `O=C(Nc1ccc(Oc2ccc3[nH]c(NC(=O)c4ccco4)nc3c2)cc1)Nc1cc(C(F)(F)F)ccc1F`, 82.4%.
Still for that read-out and setting: to `NC(=O)c1sc(-n2cnc3ccccc32)cc1OCc1ccccc1Br` belongs 6.42%; to `CCCN1CCCC(c2ccc(Nc3nc(Nc4cc(F)ccc4C(N)=O)c4cc[nH]c4n3)c(OC)c2)C1` (stereo unspecified), 4.28%; to `COc1ccc2ncnc(Nc3ccc(OCc4ccccc4)cc3)c2c1`, 5.45%.
In the case of `CCn1c(-c2nonc2N)nc2c(C#CC(C)(C)O)nc(OCCNC)cc21`, the inhibition turned out to be 6.8%.
As to `NS(=O)(=O)c1ccc(-c2cc3ccncc3cc2OCc2ccccc2)cc1`, the inhibition is 3.06%.
Still for that read-out and setting: as for `COC(=O)c1ccc2c(c1)C(=Cc1cc(Br)c(O)c(Br)c1)C(=O)N2`, the figure is 3.01%; as for `Nc1nccc(C#Cc2cncnc2Nc2ccc(OCc3cccc(F)c3)c(Cl)c2)n1`, 3.5%; as for `Cc1ccc2c(-c3ccnc(Nc4ccc5c(c4)OCCO5)n3)c(-c3ccc(C(F)(F)F)cc3)nn2n1`, 6.26%.
For `Nc1nccc(-c2c(-c3ccc(F)cc3)ncn2CCCN2CCOCC2)n1`, the inhibition was 8.42%.
Still for that read-out and setting: to `COc1cc(/C=N/Nc2ncnc3c2cnn3C(C)C)ccc1O` belongs 12.2%.

For the origin of these results see ChEMBL document CHEMBL1961873, “Compounds: GSK PKIS; Assays: Nanosyn kinase panel” (2012).
